# Reference: PubChem BioAssay (NCI)
# Compounds without any hit were thinned out: in the full panel of roughly 83,000, 20% have a hit.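 Cells were grown in 96-well plates and exposed to the test compound at a single concentration for 48 hours; results are reported as percent growth, with values below 10 considered active.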 Values without a mark were called inactive. Active and inactive are the calls of the source.
# Tested on: HOP-92 NSCLC
# Test: NCI-60 one-dose screen, 48 h (100 = growth as untreated, 0 = no growth, -100 = all killed)
# Settings: 10 µM unless noted
# Protocol: Growth inhibition of the HOP-92 human Non-Small Cell Lung tumor cell line is measured as a screen for anti-cancer activity. Cells are grown in 96 well plates and exposed to the test compound for 48 hours. Compounds are tested at a single concentration, which is 10^-5 M for most compounds. The reported endpoint is percent growth (GI% or GIPRCNT), where numbers from 0 - 100% represent growth inhibition, and numbers from -100% - 0 represent cell death. For example, a value of 40 represents 60% growth inhibition. A value of 0 means no net growth occurred over the course of the experiment. A value of -40 indicates 40% of cells at the beginning of the experiment died by the end of the experiment. A value of -100 means all cells are dead at the end of the experiment.
# NCI-60 Human Tumor Cell Lines Screen was performed using the standard one-dose NCI protocol, which is described in more detail at https://dtp.cancer.gov/discovery_development/nci-60/default.htm.
# Compounds with GIPRCNT values below 10 were considered active. Activity score was based on GIPRCNT using the following formula: […]
# Score is 0 for GIPRCNT values of 100 or above, 50 for GIPRCNT values of 0, and 100 for GIPRCNT values of -100.
row,SMILES,growth
1,O=C(/C=C/c1ccc(-c2ccccc2)cc1)c1nc2ccccc2n1Cc1ccc(Br)cc1,40.1%
2,O=C1Nc2cc(Cl)ccc2/C1=C/c1cccc(OCc2ccccn2)c1,-3.65% (active)
3,CCN(CC)c1ccc(/C=N/Nc2nc(-c3ccc(Br)cc3)cs2)c(O)c1,104%
4,Cc1cccc(NC(=O)[C@]23CCC(C)(C)CC2C2=CCC4[C@@]5(C)C[C@@H](O)[C@H](O)[C@@](C)(CO)C5CC[C@@]4(C)[C@]2(C)CC3)c1 (stereo not given in full),-24.8% (active)
5,O=C(/C=C/c1ccc(-c2ccccc2)cc1)c1nc2ccccc2n1Cc1ccc(F)cc1,35.4%
6,Cc1ccc(-c2nc(C#N)c(S(=O)(=O)N3CCN(S(=O)(=O)c4ccc(Cl)cc4)CC3)o2)cc1,94.6%
7,Cn1cc(NC(=O)c2cc(NC(=O)c3ccc(/C=C/c4ccccc4)cc3)cn2C)cc1C(=O)NCCCN1CCOCC1,-18% (active)
8,Cc1cc(=O)oc2cc(OCCOc3ccc(/C=C/C(=O)Nc4ccccc4N)cc3)ccc12,31%
9,C#CCOc1ccc(/C=N/Nc2nc(-c3ccc(Cl)cc3)cs2)cc1OC,48.8%
10,CCC(C)(C)c1ccc(OCCCCN2CCN(c3ccncc3)CC2)cc1,3.82% (active)
11,COc1ccc(C2=NN(C(C)=O)C(c3ccc(OCc4ccc(Cl)cc4)c(OC)c3)C2)cc1OC (stereo not given),37.1%
12,Cc1cc2nc3c4ccccc4n(CCCN(C)C)c3nc2cc1C,-18.2% (active)
13,CCOC(=O)C1=C(N)N(c2ccccc2)C2=C(C(=O)CC(C)(C)C2)C1c1ccc([N+](=O)[O-])cc1 (stereo not given),106%
14,CN(C)CCCNC(=O)c1cc(NC(=O)c2cc(NC(=O)c3ccc(C#Cc4ccccc4)cc3)cn2C)cn1C,-26% (active)
15,Cc1cccc(NC(=O)CN2CCN(c3ncnc4c3cnn4-c3ccccc3)CC2)c1,98.2%
16,Clc1ccc(-c2ccc(OCCCN3CCN(c4ccncc4)CC3)cc2)cc1,15.9%
17,COc1ccc(C(=O)/C=C/c2ccc(Cl)c(Cl)c2)cc1S(N)(=O)=O,31.2%
18,CCCCCCCCc1ccc(C(=O)Nc2cccc(P(=O)(O)O)c2)cc1,114%
19,Cn1cc(-c2cc(N)n3nc(-c4cn(C)c5ccc(Cl)cc45)cc3n2)c2ccccc21,133%
20,Cc1c(C(=O)NNC(=O)Nc2ccc(Cl)cc2)nnn1-c1ccc(Br)cc1,92.8%

row,SMILES,growth
1,C=C1CCC2C3(C)COC(c4ccc(F)cc4)OC3CCC2(C)C1CC(O)C1=CCOC1=O (stereo not given),45.9%
2,N/N=C(\N)c1c(N)nc(=S)[nH]c1-c1ccc(Cl)cc1Cl,76.2%
3,CC(=O)Nc1ccc(-c2cn(-c3cccc(C(=O)Nc4ccc(N5CCN(C)CC5)cc4)c3)nn2)cn1,44.8%
4,CN1CCN(c2ccc3c(c2)nc(NNC(=O)c2cnccn2)c2cccn23)CC1,-29.3% (active)
5,COc1ccc(C(=O)/C=C/c2cccc(Br)c2)cc1S(N)(=O)=O,-9.79% (active)
6,COc1ccc(-c2c(Nn3cnnn3)no[n+]2[O-])cc1,26%
7,Cc1sc(C(NC(=O)OCCn2c([N+](=O)[O-])cnc2C)C(F)(F)Cl)nc1-c1ccc(OC(F)(F)F)cc1 (stereo not given),-82% (active)
8,CCCSc1nc(NCCc2c[nH]c3ccccc23)c(C#N)c(-c2ccc(F)cc2)n1,52.1%
9,CC1(C)CC[C@]2(C(=O)Nc3ccc(Br)cc3)CC[C@]3(C)C(=CCC4[C@@]5(C)C[C@@H](O)[C@H](O)[C@@](C)(CO)C5CC[C@]43C)C2C1 (stereo not given in full),-53.4% (active)
10,CCOC(=O)C1=C(N)N(c2ccccc2)C2=C(C(=O)CC(C)(C)C2)C1c1ccccc1Cl (stereo not given),68.9%
11,COCOc1cc2c(=O)c(C)c(C(=O)N[C@@H](Cc3ccccc3)C(O)C(=O)NCc3ccccc3)oc2cc1OC (stereo not given in full),27.8%
12,COc1cccc(COc2ccc(NC(=O)Nc3ccc(Cl)c(C(F)(F)F)c3)cc2)c1,6.12% (active)
13,c1ccc(-c2csc(Nc3cccc(Nc4nc(-c5ccccc5)cs4)c3)n2)cc1,43.7%
14,O=C(NNc1nc2cc(F)ccc2n2c(CN3CCCCC3)ccc12)c1cnccn1,-24.8% (active)
15,COc1ccc(-c2nc(SC(C)C)nc(NCCc3c[nH]c4ccccc34)c2C#N)cc1,39%
16,CC1(C)CC[C@]2(C(=O)Nc3ccc(F)cc3)CC[C@]3(C)C(=CCC4[C@@]5(C)C[C@@H](O)[C@H](O)[C@@](C)(CO)C5CC[C@]43C)C2C1 (stereo not given in full),-1.23% (active)
17,COc1cccc(-c2c(C#N)c(-c3ccc(Cl)cc3)nc3n[nH]c(-c4ccc(Cl)cc4)c23)c1,-5.01% (active)
18,N#Cc1c(-c2ccc(Br)cc2)nc2n[nH]c(-c3ccc(Br)cc3)c2c1-c1ccc(C(F)(F)F)cc1,-17.3% (active)
19,Nc1cc2ccccc2c(=O)n1NC(=O)c1ccc(I)cc1,106%
20,COC(=O)/C=C/c1cccc2c1C(=O)NC(C)(c1cc3cc4ccccc4cc3oc1=O)N2 (stereo not given),47.1%
